In ChEMBL document CHEMBL3988442, “University of Dundee, Small-Polar-MMV Screening Library” (2021) one finds Percent Effect data, which are given here for eleven compounds.

For some assays here: Measured potencies and affinities stand elsewhere.

What all share (parameters): scale not given: direction of the effect not stated beside the values
Experiment [1] addresses Protein translocase subunit SecA (Escherichia coli (strain K12)) (UniProt P10408). Put plainly: Assay to Identify E. coli SecA ATPase Inhibitors. Conditions: 30 µM. The format is functional.
Experiment [2] addresses T1, Ubiquitin-activating enzyme e1, putative (Leishmania donovani (strain BPK282A1)) (UniProt E9BSI1).
T1 sequence (whole entry): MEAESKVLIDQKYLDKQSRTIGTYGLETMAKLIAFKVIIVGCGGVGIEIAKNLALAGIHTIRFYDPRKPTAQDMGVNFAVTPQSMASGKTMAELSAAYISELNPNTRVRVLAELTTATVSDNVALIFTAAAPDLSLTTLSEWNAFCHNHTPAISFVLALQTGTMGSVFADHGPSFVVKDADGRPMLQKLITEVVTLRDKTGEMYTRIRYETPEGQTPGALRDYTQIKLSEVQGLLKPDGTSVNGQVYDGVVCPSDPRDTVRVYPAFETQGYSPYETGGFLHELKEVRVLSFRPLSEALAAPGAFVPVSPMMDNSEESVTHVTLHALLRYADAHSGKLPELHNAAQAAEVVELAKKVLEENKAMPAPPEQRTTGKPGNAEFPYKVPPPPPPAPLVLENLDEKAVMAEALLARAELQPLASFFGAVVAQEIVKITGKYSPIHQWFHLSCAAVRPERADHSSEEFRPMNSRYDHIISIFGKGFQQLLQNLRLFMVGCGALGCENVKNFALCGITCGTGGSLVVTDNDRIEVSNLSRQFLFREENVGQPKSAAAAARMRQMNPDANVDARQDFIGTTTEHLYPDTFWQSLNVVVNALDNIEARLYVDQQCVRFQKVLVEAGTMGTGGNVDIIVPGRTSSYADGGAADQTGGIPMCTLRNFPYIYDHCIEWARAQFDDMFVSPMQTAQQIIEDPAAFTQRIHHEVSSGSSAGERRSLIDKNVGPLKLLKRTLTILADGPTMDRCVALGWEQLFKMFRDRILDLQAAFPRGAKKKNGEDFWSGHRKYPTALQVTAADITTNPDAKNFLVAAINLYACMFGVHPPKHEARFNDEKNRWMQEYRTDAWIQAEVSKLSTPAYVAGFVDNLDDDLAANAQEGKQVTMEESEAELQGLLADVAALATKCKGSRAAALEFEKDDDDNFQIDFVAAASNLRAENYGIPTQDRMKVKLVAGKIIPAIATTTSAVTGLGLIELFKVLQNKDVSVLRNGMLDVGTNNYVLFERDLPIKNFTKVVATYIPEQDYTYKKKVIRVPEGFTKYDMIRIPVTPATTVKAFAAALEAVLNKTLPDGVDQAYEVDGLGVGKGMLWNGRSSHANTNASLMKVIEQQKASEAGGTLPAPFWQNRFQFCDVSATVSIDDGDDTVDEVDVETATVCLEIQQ
The experiment is described as follows: Leishmania donovani Ubiquitin Activating Enzyme (LdE1). In kind it is functional. Conditions: 30 µM.

Experiment [3] concerns the target Sialic acid-binding Ig-like lectin 9 (Homo sapiens) (UniProt Q9Y336). Put plainly: Hs-Siglec9 ALPHAscreen SOP 20170721. As to conditions: 10 µM.
The subject of experiment [4] is Trypanosoma cruzi. The experiment is described as follows: Trypanosoma cruzi phosphomannomutase and mannose-1-phosphate guanylyltransferase assay. In kind it is functional. As to conditions: 10 µM.
For experiment [5], the target named is T2, Arginase-2, mitochondrial (Homo sapiens) (UniProt P78540).
T2 sequence (whole entry): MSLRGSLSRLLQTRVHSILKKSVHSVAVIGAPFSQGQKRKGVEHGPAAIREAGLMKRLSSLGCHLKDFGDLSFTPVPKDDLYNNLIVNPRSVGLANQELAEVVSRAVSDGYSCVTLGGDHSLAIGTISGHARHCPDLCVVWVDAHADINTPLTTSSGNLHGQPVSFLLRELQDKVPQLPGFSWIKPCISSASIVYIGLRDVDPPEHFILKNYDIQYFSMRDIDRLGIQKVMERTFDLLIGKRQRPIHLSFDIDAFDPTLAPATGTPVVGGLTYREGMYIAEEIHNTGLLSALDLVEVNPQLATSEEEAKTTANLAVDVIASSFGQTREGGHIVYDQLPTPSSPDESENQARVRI
The experiment is described as follows: in vitro enzyme assay to detect the production of urea directly proportional to the activity of Arginase II. Also: in the data most compounds retested in dose-response had high values. The format is functional. Conditions: 33.3 µM.

The target in experiment [6] is T3, Proteasome subunit beta (Trypanosoma cruzi) (UniProt O96673).
T3 sequence (whole entry): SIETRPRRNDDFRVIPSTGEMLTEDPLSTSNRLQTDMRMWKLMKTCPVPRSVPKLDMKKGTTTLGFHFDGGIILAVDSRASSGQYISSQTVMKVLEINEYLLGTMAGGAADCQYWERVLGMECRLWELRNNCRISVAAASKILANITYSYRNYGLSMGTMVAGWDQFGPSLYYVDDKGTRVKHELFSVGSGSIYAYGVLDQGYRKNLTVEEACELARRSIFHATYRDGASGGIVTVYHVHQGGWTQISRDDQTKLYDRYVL
Put plainly: Trypanosoma cruzi proteasome chymotrypsin-like activity (TcProtChymo) assay. Also: in the data most compounds retested in dose-response had high values. The format is functional. As to conditions: 9.37 µM.

The species entered for experiment [7] is Homo sapiens. Put plainly: To identify inhibition of the IFN signalling (Jak-Stat) pathway via expression of an eGFP reporter gene under the control of an IFN-stimulated response element (ISRE) containing MxA promoter. In kind it is functional. As to conditions: 30 µM.
Experiment [8] has as its target T4, Tyrosyl-tRNA synthetase, putative (Trypanosoma cruzi (strain CL Brener)) (UniProt Q4DSP6).
T4 sequence (whole entry): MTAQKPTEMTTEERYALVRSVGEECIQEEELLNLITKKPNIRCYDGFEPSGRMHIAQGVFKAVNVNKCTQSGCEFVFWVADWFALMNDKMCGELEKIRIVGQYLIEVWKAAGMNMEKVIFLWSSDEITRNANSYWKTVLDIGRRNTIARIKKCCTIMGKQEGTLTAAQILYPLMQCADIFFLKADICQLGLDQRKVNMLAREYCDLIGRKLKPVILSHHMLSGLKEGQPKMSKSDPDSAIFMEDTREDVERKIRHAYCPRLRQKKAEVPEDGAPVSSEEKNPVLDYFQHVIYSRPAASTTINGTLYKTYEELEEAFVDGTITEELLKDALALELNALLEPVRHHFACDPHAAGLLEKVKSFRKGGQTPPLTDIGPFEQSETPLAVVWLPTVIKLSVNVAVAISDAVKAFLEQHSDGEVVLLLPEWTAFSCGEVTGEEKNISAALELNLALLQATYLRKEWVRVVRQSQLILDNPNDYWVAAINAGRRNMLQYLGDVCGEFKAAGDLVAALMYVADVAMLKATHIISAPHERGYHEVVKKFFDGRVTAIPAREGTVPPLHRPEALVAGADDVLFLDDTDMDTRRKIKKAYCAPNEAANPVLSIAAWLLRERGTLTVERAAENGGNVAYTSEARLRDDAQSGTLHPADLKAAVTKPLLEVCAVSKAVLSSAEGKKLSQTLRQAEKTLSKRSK
Put plainly: Trypanosoma cruzi tyrosyl tRNA synthetase (TcYRS) _High Tyrosine SOP. Also: in the data most compounds retested in dose-response had high values. The format is functional. Conditions: 30 µM.

Experiment [9] has as its target T4, Tyrosyl-tRNA synthetase, putative (Trypanosoma cruzi (strain CL Brener)). Put plainly: Trypanosoma cruzi tyrosyl tRNA synthetase (TcYRS) SOP. In kind it is functional. As to conditions: 30 µM.
Experiment [10] has as its target Chromo domain-containing protein 1 (Saccharomyces cerevisiae (strain ATCC 204508 / S288c) (Baker's yeast)) (UniProt P32657). Put plainly: ScCHD-1 Enzyme Inhibition Assay. Also: in the data most compounds retested in dose-response had high values. In kind it is functional. Conditions: 30 µM.

Chain of Sialic acid-binding Ig-like lectin 9 (Homo sapiens) (Q9Y336 whole entry): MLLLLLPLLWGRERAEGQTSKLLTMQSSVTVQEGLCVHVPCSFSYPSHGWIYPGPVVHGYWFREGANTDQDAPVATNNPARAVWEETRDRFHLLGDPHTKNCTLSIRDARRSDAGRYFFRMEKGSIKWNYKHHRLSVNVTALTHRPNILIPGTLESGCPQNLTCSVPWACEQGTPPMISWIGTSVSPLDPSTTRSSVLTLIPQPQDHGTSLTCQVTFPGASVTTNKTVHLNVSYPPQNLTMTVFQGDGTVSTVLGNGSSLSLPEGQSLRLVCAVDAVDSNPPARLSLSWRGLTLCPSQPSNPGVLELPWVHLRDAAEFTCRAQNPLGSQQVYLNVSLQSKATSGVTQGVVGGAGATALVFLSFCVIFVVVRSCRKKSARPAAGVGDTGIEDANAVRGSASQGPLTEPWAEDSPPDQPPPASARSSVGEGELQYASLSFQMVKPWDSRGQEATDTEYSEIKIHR
Chain of Chromo domain-containing protein 1 (Saccharomyces cerevisiae (strain ATCC 204508 / S288c) (Baker's yeast)) (P32657 whole entry, the tested form may be a part): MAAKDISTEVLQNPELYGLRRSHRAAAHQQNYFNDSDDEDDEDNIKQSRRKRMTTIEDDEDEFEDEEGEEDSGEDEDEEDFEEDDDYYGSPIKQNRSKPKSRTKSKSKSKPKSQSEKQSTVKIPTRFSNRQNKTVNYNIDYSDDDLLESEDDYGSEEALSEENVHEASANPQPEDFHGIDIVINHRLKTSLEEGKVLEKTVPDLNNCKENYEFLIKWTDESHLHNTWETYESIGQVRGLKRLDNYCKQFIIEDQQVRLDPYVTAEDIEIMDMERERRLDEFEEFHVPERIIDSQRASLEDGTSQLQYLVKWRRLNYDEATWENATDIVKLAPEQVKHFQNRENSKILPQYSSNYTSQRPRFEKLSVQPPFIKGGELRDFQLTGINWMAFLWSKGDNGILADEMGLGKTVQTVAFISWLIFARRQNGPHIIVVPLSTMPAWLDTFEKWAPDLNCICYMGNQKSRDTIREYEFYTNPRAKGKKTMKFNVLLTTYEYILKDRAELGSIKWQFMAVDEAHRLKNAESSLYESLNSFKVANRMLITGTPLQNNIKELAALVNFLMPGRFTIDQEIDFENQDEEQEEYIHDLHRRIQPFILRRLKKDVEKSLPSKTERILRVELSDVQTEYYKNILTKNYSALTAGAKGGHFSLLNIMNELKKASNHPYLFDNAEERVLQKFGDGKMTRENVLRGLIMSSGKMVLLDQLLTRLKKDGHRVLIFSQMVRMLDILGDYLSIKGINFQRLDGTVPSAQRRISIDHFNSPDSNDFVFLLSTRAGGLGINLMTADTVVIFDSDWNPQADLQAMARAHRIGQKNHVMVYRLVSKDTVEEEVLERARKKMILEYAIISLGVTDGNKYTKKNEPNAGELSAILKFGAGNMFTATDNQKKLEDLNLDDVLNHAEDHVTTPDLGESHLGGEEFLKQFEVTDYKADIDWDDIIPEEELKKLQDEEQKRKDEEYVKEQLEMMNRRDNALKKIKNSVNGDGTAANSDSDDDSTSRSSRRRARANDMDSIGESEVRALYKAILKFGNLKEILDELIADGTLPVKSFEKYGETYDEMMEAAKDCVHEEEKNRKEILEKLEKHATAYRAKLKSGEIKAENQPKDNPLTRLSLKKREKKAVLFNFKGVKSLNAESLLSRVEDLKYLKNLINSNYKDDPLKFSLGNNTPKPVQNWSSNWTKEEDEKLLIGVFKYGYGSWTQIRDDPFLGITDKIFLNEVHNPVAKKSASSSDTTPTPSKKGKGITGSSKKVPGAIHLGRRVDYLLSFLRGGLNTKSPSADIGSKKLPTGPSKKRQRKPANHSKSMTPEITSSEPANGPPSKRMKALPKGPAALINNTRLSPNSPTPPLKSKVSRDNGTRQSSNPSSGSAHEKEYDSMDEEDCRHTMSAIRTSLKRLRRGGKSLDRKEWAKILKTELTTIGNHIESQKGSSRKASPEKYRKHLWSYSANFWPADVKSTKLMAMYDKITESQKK
Chain of Protein translocase subunit SecA (Escherichia coli (strain K12)) (P10408 whole entry): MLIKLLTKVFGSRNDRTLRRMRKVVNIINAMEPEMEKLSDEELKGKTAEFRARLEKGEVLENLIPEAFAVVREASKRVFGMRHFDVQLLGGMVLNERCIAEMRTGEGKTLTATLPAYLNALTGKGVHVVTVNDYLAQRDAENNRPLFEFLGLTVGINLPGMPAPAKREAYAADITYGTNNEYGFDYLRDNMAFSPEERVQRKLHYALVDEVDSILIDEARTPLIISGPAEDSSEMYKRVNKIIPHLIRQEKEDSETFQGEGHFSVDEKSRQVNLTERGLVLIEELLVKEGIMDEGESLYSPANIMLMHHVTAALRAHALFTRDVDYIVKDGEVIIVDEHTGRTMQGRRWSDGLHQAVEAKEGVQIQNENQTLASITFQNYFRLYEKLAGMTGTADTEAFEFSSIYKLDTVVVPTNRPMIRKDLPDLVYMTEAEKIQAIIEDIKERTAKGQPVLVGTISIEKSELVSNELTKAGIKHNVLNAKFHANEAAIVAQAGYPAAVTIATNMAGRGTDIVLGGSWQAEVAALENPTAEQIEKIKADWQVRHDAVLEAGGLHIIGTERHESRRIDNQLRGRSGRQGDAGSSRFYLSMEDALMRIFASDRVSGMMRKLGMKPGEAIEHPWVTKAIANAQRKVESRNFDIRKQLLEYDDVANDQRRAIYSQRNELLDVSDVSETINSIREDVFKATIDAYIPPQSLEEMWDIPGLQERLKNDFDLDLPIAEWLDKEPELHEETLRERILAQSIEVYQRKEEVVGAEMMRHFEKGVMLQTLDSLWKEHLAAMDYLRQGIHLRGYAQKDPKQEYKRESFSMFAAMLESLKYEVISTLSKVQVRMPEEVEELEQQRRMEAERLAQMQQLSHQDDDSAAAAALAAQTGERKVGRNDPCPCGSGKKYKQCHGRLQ

As to `CC(C)(C)c1cn2nc(N3CCCC3Cn3cncn3)sc2n1` (stereo not given), the Percent Effect is 0.788% in experiment [1]; 17.9% in experiment [2]; -6.25% in experiment [3]; 2.72% in experiment [4]; 6.15% in [5]; 17.1% in [6]. In addition, the Percent Effect in experiment [7] was 12.8%; in [8], 3.35%; in [9], 20.5%; in experiment [10], -6.04%.
Regarding `CC(c1cccc(S(N)(=O)=O)c1)N(C)CCOc1ccccc1` (stereo not given), the Percent Effect was -0.74% in [1]; -15.6% in [2]; 10.5% in experiment [3]; -4.48% in [4]; -5.12% in experiment [5]; 2.1% in [6]. In addition, the Percent Effect is 14.4% in experiment [7], -1.96% in experiment [8], -2.35% in [9] and 1.25% in experiment [10].
Consider `CN(C)c1ncccc1CNS(=O)(=O)c1ccccc1F`, for which the Percent Effect in [1] is -0.976%; in experiment [2], 15.6%; in [3], -3.68%; in [4], -3.17%; in experiment [5], 2.66%; in experiment [6], 13.3%. For the same compound, the Percent Effect in [7] was 19.8%; in [8], 4.9%; in [9], 11.8%; in experiment [10] it was -9.97%.
`COc1ccccc1OCC(=O)NS(=O)(=O)c1ccc(Br)s1`: the Percent Effect in experiment [1] is -3.35%; in experiment [2], 5.2%; in experiment [3], 18.6%; in experiment [4] it was -2.61%; in experiment [5] it was 2.66%; in experiment [6], 6.14%. Further, the Percent Effect in [7] was 1.82%; in [8] it was -1.96%; in [9] it was 7.06%; in [10] it was -3.46%.
As to `c1ccc(-c2nc(CN3CCOC(Cn4cccn4)C3)no2)cc1` (stereo not given), the Percent Effect in [1] is -2.84%; in experiment [2] it was 2.67%; in experiment [3], -2.67%; in experiment [4], -3.01%; in [5], 4.43%; in [6] it was 7.38%. For the same compound, the Percent Effect in [7] is 4.88%; in [8] it was 5.79%; in [9], 12.8%; in [10], -6.08%.
As to `CCCn1ccc(C(=O)N2CCOC(c3nc(-c4cccs4)no3)C2)n1` (stereo not given), the Percent Effect in experiment [1] was -2.75%; in experiment [2] it was 6.67%; in experiment [3] it was 6.13%; in experiment [4], -1.18%; in [5], 0%; in [6], 4.76%. Moreover, the Percent Effect in [7] is 1.83%; in [8] it was 5.29%; in experiment [9], 17.5%; in experiment [10], -17.3%.
Take `CCOC(=O)CN1CCC2(CC1)CC(=O)c1ccc(OC)cc1O2`: the Percent Effect in experiment [1] is -2.51%; in [2] it was 27.3%; in experiment [3], 8.34%; in [4], 4.13%; in experiment [5] it was -4.11%; in experiment [6], 19.1%. Moreover, the Percent Effect was 7.83% in experiment [7], 1.93% in experiment [8], 15% in experiment [9] and -11% in [10].
Consider `COc1ccc(CNCC2CCN(CC(C)O)CC2)c2ccccc12` (stereo not given), for which the Percent Effect in experiment [1] was -1.39%; in experiment [2] it was -10.3%; in experiment [3] it was 5.63%; in experiment [4], 5.73%; in experiment [5], 6.97%; in experiment [6], 0.939%. Further, the Percent Effect is 31.9% in experiment [7], 4.31% in experiment [8], 18.1% in [9] and -4.71% in experiment [10].
Turning to `CCn1ncc(NC(=O)c2cc(C3CC3)nc3c2c(C)nn3C)c1C`, the Percent Effect in experiment [1] is -5.7%; in experiment [2], 20%; in [3], -4.48%; in experiment [4], 3.75%; in experiment [5], -2.21%; in experiment [6], 22%. Besides, the Percent Effect in experiment [7] is 14.6%; in experiment [8], 2.12%; in experiment [9] it was 15%; in experiment [10] it was -28.1%.
On to `CCCn1nc2c(cc1=O)CN(CC(=O)Nc1ccncc1)CC2`, for which the Percent Effect in experiment [1] was -3.45%; in experiment [2], 10.4%; in [3], 6.89%; in experiment [4] it was -3.17%; in [5] it was 2.25%; in [6] it was 17.2%. Further, the Percent Effect is 3.95% in [7], 3.92% in [8], 11.8% in [9] and -14.2% in experiment [10].
For `O=C(NCCn1ccnc1)N1CCN(Cc2cccs2)CC1`, the Percent Effect is 2.19% in experiment [1]; 18.2% in [2]; -6.1% in experiment [3]; -9.14% in experiment [4]; 2.66% in experiment [5]; 21.9% in [6]. The Percent Effect in [7] is 12.6%; in [8] it was 4.9%; in experiment [9] it was 16.5%; in [10] it was -9.63%.
